The structures appear in SMILES notation. About 83,000 compounds went through this panel and 20% of them were active in at least one assay; those are over-represented in the sample as a whole.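 Method: cells in 96-well plates; compound added at one concentration; 48 h incubation; percent growth measured; values under 10 scored active.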 A number with no mark means an inactive call. Calls of active or inactive are those of the source.

For this assay, the system named is HL-60(TB) leukemia. The assay is described as follows: NCI-60 one-dose screen, 48 h (100 = growth as untreated, 0 = no growth, -100 = all killed). The following applies: 10 µM unless noted.
For the compound `CCOP(=O)(OCC)OC[C@]12CCC(C)(C)C=C1[C@H]1CC[C@@H]3[C@@]4(C)CC[C@H](OP(=O)(OCC)OCC)C(C)(C)[C@@H]4CC[C@@]3(C)[C@]1(C)CC2`, the growth was -22.1% (active).
`Cn1cc(-c2nnc(N)nc2-c2c[nH]c3ccc(Br)cc23)c2cc(Br)ccc21`: the growth was 90.8%.
As for `O=C(CSc1nccc(=O)[nH]1)Nc1ccc(-c2nc3ccccc3[nH]2)cc1`, the growth was 115%.
For `COc1ccc(N)cc1C(=O)Nc1cccc(-c2cc(=O)c3c(OC)c(OC)c(OC)cc3o2)c1` the value was 58.1%.
Then `O=C(c1ccc(O)cc1)[C@@H]1[C@@H]2CCCN2[C@@]2(C(=O)N(C(=O)c3ccc(F)cc3)c3ccccc32)[C@H]1c1ccc(F)cc1`, with 78.6%; and `NC(=O)C(=Cc1ccc(Cl)cc1)C(N)=O`, with 26.6%; and `COc1cc2c3c(cc4c5c(ccc4c3c1OC)OCO5)N(CCN(C)C)C2=O`, with -17.1% (active).
`CNCc1cccc2c1OCCCCCCC(C)(O)CC(C)(C)S(=O)(=O)c1ccc(cc1)-c1cnc(N)c(n1)C(=O)N2` (stereo unspecified): the growth was -44.1% (active).
As for `O=C(CCCCCCNC(=O)C(O)(O)C(F)(F)F)Nc1ccc(Br)cc1`, the growth was 10.4%.
Regarding `COc1cc(C2=NN(C(C)=O)C(c3ccc(N4CCOCC4)cc3)C2)cc(OC)c1OC` (stereo unspecified), the growth is 105%.
On to `CC[C@]12C=CCN3CC[C@]4(C(=C(C(=O)OC)C1)Nc1cc5c(cc14)[C@@H]1[C@H](O5)[C@@H](O)[C@@]4(CC)CC(C(=O)OC)=C5Nc6cc(OC)ccc6[C@@]56CCN1[C@@H]46)[C@@H]32`, for which the growth was 5.09% (active).

These data come from PubChem BioAssay (NCI).
